In all, about 340,000 compounds went through this assay and about 2,100 (0.62%) were called active.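 How the source made its calls: active means first-screen hits whose inhibition reached a set limit at any dose in the follow-up dose series; inconclusive means inhibition above the set first-screen limit but never retested; inactive means the rest.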 These entries were drawn from the full list. Measured potencies and affinities stand elsewhere.
The compounds below were run against Rac GTPase-activating protein 1 (Homo sapiens) (UniProt Q9H0H5) (assay: MgcRacGAP GTPase-activating activity inhibitors, confirmation, biochemical, ADP Hunter fluorescence, primary and confirmatory (AID 624330;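 further: fluorescence reports GDP produced by GAP-driven GTP hydrolysis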)). Conditions: MgcRacGAP-stimulated Rac1 GTP hydrolysis, at 30 µM, hits give high values, GST-tagged Rac1 F28L mutant substrate.
Sequence of Rac GTPase-activating protein 1 (Homo sapiens) (Q9H0H5 whole entry, looked up): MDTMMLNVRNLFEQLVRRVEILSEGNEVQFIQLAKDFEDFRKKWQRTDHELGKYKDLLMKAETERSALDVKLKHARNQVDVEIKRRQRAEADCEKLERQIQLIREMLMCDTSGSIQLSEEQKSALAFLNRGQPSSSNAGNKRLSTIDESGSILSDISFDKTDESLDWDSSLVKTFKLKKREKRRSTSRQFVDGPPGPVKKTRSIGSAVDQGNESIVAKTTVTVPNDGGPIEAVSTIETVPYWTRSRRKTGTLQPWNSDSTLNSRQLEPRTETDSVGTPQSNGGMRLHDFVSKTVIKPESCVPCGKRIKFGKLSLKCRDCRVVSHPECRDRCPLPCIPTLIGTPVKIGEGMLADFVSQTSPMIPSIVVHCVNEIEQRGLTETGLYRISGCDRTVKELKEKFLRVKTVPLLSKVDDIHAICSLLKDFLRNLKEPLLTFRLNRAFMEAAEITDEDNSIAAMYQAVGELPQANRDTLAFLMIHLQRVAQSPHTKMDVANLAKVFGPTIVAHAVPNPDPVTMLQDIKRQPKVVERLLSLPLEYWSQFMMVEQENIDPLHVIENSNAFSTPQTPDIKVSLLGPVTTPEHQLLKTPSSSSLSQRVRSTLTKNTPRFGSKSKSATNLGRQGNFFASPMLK

inhibition, inactive:
CCOc1ccc(-n2cccc2C=O)cc1 4.88%
O=C(O)c1cccc(-n2cccc2/C=C\[N+](=O)[O-])c1 26.7%
CN(C)c1ccc(-n2cccc2/C=N/n2cnnc2)cc1 9.83%
COc1ccc(-n2cccc2C=O)cc1 4.9%
CC(=O)NC(Cc1ccccc1C)C(=O)NC1CCN(c2nnnn2-c2ccccc2)CC1 (stereo unspecified) 3.78%
C#CCO[C@@H]1C[C@H](n2ccc(NC(=O)c3ccccc3)nc2=O)O[C@@H]1CO 7.23%
CSc1ncccc1C(=O)N1CCCC(N2CCN(c3ccccc3C)CC2)C1 (stereo unspecified) 10.5%
O=C(NC(c1ccccc1)c1ccccc1)C1CCCN(S(=O)(=O)c2cnc[nH]2)C1 (stereo unspecified) 1.47%
C=CCc1ccc(OCCOCCN(C)C)c(OC)c1 11.5%
C=CCc1ccc(OCCOCCNCCOC)c(OC)c1 8.29%
COc1cccc(NC(=O)COc2ccc(C(=S)N3CCN(C)CC3)cc2OC)c1 7.49%
Cc1ccc(NC(=O)CSc2nn(-c3ccccc3)c(=S)s2)cc1S(=O)(=O)N(C)C 2.35%
O=C(c1ccccc1F)N1CCN(C(=O)C2CC2)CC1 3.19%
CC1(C)O[C@@H]2[C@H](O1)[C@@H](COS(=O)(=O)O)O[C@H]2n1cnc2c(=O)[nH]cnc21 7.41%
CC1(C)O[C@@H]2[C@H](O1)[C@@H](COS(=O)(=O)O)O[C@H]2n1ccc(=O)[nH]c1=O 2.43%
CC1CN(S(=O)(=O)N(C)C)CCN1S(=O)(=O)N(C)C (stereo unspecified) 5.65%
COC(=O)c1c(N)sc(Cc2ccccc2)c1C 7.62%
CCOC(=O)c1c(N)sc(-c2ccccc2)c1C 27.2%
CC(C)c1ccc(N2C(=O)CC(Sc3ncccn3)C2=O)cc1 (stereo unspecified) 1.68%
O=S(=O)(c1ccccc1)N1CCN(S(=O)(=O)c2ccccc2)C1 3.12%
CC1=C(C)CS(=O)N(S(=O)(=O)c2ccccc2)C1 (stereo unspecified) 30.6%
Cc1cccc(C(=O)NCC(c2ccc(F)cc2)N2CCOCC2)c1 (stereo unspecified) 3.85%
Cc1ccc(C)c(CSc2ncccc2C(=O)O)c1 9.95%
NC(=O)c1ccc2c(c1)OCCO2 -2.13%
O=C(c1ccccc1)c1ccc2c(c1)OCCOCCOCCOCCO2 -8.09%
O=C(Nc1cccnc1)c1cccc(NC(=O)c2ccco2)c1 11.1%
O=C(Nc1cccc(S(=O)(=O)Nc2ccccc2F)c1)c1ccco1 0.67%
N#Cc1cc([N+](=O)[O-])ccc1NCCCn1ccnc1 -2.38%
Cc1ccccc1-n1c(=O)c2ccccc2n2cnnc12 2.97%
Cn1c(=O)c2ccccc2n2c(CCl)nnc12 -0.09%
Cc1ccccc1-n1c(=O)c2ccccc2n2c(=O)[nH]nc12 3.11%
Cc1nnc2n(-c3ccccc3)c(=O)c3ccccc3n12 9.66%
CCOCCCNC(=O)CCc1nnc2n(CCC(C)C)c(=O)c3ccccc3n12 7.91%
CCCCCn1c(=O)c2ccccc2n2c(CCl)nnc12 1.94%
CN1CCN(C(=O)/C(=C/c2ccco2)NC(=O)c2ccccc2)CC1 3.42%
CC1CCCCN1C(=O)NC1CC(=O)N(c2ccc3c(c2)OCCO3)C1 (stereo unspecified) 4.77%
CCCOc1ccc(C(=O)ON=C2CCN(C)CC2)cc1 5.39%
Cc1ccc(-c2csc3ncnc(N4CCN(Cc5ccccc5)CC4)c23)cc1 4.03%
O=C(CN1C(=O)NC2(CCOc3ccccc32)C1=O)c1ccc[nH]1 (stereo unspecified) -0.33%
COc1ccccc1CNc1nc2nc(C)c(Cl)c(=O)n2[nH]1 3.76%
Cc1nc2sc(C(c3cccs3)N3CCN(C(=O)c4ccco4)CC3)c(O)n2n1 (stereo unspecified) 1.66%
CCc1cc(/C(Cc2ccc3ccccc3n2)=N\O)c(O)cc1O 22.8%
CCc1cc(/C(Cc2ccccn2)=N\Nc2ccccc2)c(O)cc1O 5.83%
Cc1cc(O)cc(O)c1C(=O)Cc1cscn1 7.26%
CCc1cc2c(=O)c(-c3cscn3)coc2cc1O -2.61%
Cc1cc(O)c(C(=O)Cc2csc(C)n2)c(O)c1 1.16%
CCc1cc(C(=O)Cc2ccccn2)c(O)cc1O -7.09%
CCOC(=O)N1CCC(=NNC(=O)NC2CCCCC2)CC1 -0.13%
Cn1c(=O)n(C)c2cc(/C=N/N=C3/NC(=O)C(CC(=O)O)S3)ccc21 (stereo unspecified) 11.1%
Nn1c(SCC(=O)NCC2CCCO2)nnc1-c1cc(Cl)ccc1Cl (stereo unspecified) 5.2%
COc1ccccc1OCC(=O)NNC(=O)CSC(=S)N1CCCC1 8.8%
CC(C)C(NC(=O)CNC(=O)OC(C)(C)C)C(=O)NCc1ccc(Cl)cc1 (stereo unspecified) 4.12%
COc1ccc(OCCOCCN2CCOCC2)cc1 12.8%
CN1CCN(CCOc2ccc(Cc3ccccc3)cc2)CC1 10.6%
CCN1CCN(CCOCCOc2ccccc2)CC1 28.1%
c1ccc(COc2ccc(OCCCN3CCCC3)cc2)cc1 15.1%
CCOc1ccc(OCCN2CCCCC2)cc1 19.4%
CCOc1cccc(OCCOCCN2CCCC2)c1 25%
c1ccc(OCCCCN2CCCCC2)cc1 12.9%
COc1ccc(OCCOCCN2CCc3ccccc3C2)cc1 28.9%
CC(Sc1nnc(-c2ccccc2F)n1C)C(=O)NC1CCCCC1 (stereo unspecified) 6.18%
CCOC(=O)c1c(C)sc(Sc2ccc(Cl)cc2[N+](=O)[O-])c1OC 4.34%
Cc1ccnc(SC2CC(=O)N(c3ccc(F)cc3)C2=O)n1 (stereo unspecified) 1.56%
C(=N\N=C\c1ccccn1)/c1ccccn1 3.13%
COc1ccc(CN(C)C(=O)[C@H](Cc2ccccc2)NC(=O)c2ccco2)c(OC)c1 0.3%
COCCCNC(=O)CC1C[C@H](C(=O)N2CCOCC2)[C@@]2(C)c3[nH]c4ccc(OC)cc4c3CCN2C1=O (stereo partly specified) 8.55%
Cc1ccccc1N(CC(=O)N/N=C/c1cc(Br)c(C)o1)S(C)(=O)=O 4.93%
O=S(=O)(NCCN1CCOCC1)c1ccc2c(c1)OCCO2 3.86%
C/C(=N\NC(=O)C1(C)CC1(Br)Br)c1cccc(NC(=O)c2ccc(C)o2)c1 (stereo unspecified) 5.18%
O=C(C1=NN[C@@H]2C(=O)N(Cc3ccccc3)C(=O)[C@H]12)c1ccc([N+](=O)[O-])cc1 14.7%
COc1ccc(/C=C2\SC(N3CCc4ccccc4C3)=NC2=O)cc1OC 10.4%
O=C(CCC(=O)c1cccs1)NCC(c1ccc(F)cc1)N1CCOCC1 (stereo unspecified) 4.84%
Cc1cccc(N2CCN(C(=O)c3ccc4c(c3)c(C)c(C)n4C)CC2C)c1 (stereo unspecified) -37%
Cc1cc(C)n(CC(=O)N2c3ccccc3Sc3ccccc32)n1 4.56%
Cc1nn(CC(O)CN2c3ccccc3Sc3ccccc32)c(C)c1Br (stereo unspecified) 7.34%
COc1ccccc1NCc1ccc([N+](=O)[O-])s1 15.3%
COc1ccc(NCc2ccc([N+](=O)[O-])s2)cc1 23.5%
Cc1ccc(Sc2ccc(N)cc2C#N)cc1 4.36%
COC(=O)c1ccc(Sc2ccc(C)cc2)c(N)c1 9.92%
NC(=S)c1ccc(OCCCc2ccccc2)cc1 8.89%
Nc1ccc(C(=O)OCCc2ccccc2)cc1 6.65%
CC(=O)NC(Cc1ccc(C(C)C)cc1)C(=O)NC1CCN(c2nc(C)cc(C)n2)CC1 (stereo unspecified) 7.86%
CC(c1ccc2ccccc2c1)c1ccccc1C(=O)O (stereo unspecified) 5.25%
N#C/C(=C/c1ccc(N2CCCCCC2)o1)c1ccc(Cl)cc1 38.4%
N#C/C(=C\c1ccc(N2CCOCC2)cc1)c1ccccc1 -4.89%
N#C/C(=C/c1ccc(N2CCOCC2)o1)c1ccc(Br)cc1 27%
N#C/C(=C/c1ccc(N2CCOCC2)o1)c1ccc(Cl)cc1 41.4%
CCN(CC)c1ccc(C=C2C(=O)OC3(CCCC3)OC2=O)cc1 14.2%
O=C1c2cccc3cccc(c23)C(=O)N1Cc1ccco1 6.44%
CN(C)c1ccc(C=C2SC(=S)N(Cc3ccco3)C2=O)cc1 9.1%
COC(=O)C1=C(C)N(Cc2ccco2)C(=O)/C1=C\c1ccc(N(C)C)cc1 1.57%
CCN(CC)c1ccc(C=C2C(=O)OC3(CCCCC3)OC2=O)cc1 4.11%
O=C1c2ccccc2C(=O)N1Cc1ccco1 8.18%
COCCNC(=S)N/N=C/c1c2ccccc2cc2ccccc12 6.58%
COc1ccccc1CC(=O)Nc1ccc2c(C)cc(=O)oc2c1 4.86%
COC(=O)C(CC(C)C)NC(=O)c1cccs1 (stereo unspecified) 0.95%
COc1ccc(N=C2S/C(=C\c3cccs3)C(=O)N2CC(C)C)cc1 12.5%
CC(C(=O)Nc1ccc(F)c(F)c1F)N1CCCCCC1 (stereo unspecified) 9.76%
O=C(CN1CCCCC1)NCC(=O)Nc1ccc(F)c(F)c1F -2.94%
O=C(CN1CCN(Cc2cccc(C(F)(F)F)c2)CC1)NCC(=O)Nc1ccc(F)c(F)c1F 3.75%
CC(C(=O)NCC(=O)Nc1ccc(F)c(F)c1F)N1CCN(Cc2ccc(C#N)cc2)CC1 (stereo unspecified) -0.12%

From PubChem BioAssay AID624330 (Southern Research Specialized Biocontainment Screening …, 2012)
